Screens (PubChem BioAssay)
Sampled rows, rich in hits. Any-hit rate of the full collection: about 1.2%.
RGS8-Gao: human RGS8-Galphao interaction regulation | multiplexed bead flow cytometry, RGS8-Galphao binding; actives lie on both sides | response (percent of control binding), % at 10 µM | 220,000 compounds, 0.34% hits | AID 1423; in the data active = response below about 60% or above about 140%; inactive = in between;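 also: Galphao activated as the GDP aluminium fluoride complex binding bead-coupled RGS8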
Target sequence (P09471 whole entry, looked up): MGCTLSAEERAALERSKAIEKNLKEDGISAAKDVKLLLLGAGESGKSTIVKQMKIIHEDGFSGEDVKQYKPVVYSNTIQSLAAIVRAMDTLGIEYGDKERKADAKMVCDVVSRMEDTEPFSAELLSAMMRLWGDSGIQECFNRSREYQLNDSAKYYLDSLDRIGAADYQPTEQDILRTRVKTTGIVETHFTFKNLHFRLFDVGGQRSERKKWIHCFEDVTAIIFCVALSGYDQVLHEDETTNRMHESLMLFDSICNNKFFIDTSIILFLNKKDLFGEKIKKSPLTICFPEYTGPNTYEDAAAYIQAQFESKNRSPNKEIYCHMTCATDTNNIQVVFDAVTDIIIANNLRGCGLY
RGS16-Gao HTS: modulates binding between human RGS16 and Galphao | bead-based flow cytometry RGS16-Galphao binding, fluorescence; actives lie on both sides | 220,000 compounds, 0.38% hits | binding response (% of control), % at 10 µM;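 also: Galphao activated by GDP with aluminum fluoride before binding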
Target sequence (O15492 whole entry, looked up): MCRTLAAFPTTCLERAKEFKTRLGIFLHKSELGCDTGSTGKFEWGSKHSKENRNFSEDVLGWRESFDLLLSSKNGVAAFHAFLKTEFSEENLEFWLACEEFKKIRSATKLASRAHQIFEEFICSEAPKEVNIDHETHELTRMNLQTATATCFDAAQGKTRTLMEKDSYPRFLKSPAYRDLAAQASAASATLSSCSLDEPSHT
Target sequence (P09471 whole entry, looked up): as the sequence (P09471 whole entry, looked up) above
Avidin fluor: avidin bead compound fluorescence profile; Avidin beads, compound fluorescence 488/530 nm, flow cytometry; hits give high values; fluorescence (KMESF) at 10 µM; 220,000 compounds, 0.38% hits; in the data active = fluorescence above about 47
RGS4-Gao reg: modulates binding of RGS4 to human Galphao | Multiplexed bead flow cytometry; actives lie on both sides | AID 1415 | 220,000 compounds, 0.33% hits | binding response (% of control), % at 10 µM; in the data active = binding response below about 49% or above about 150%; inactive = in between;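 also: fluorescent Galphao activated with aluminum fluoride binding bead-coupled RGS4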
RGS7-Gao reg: regulators of human RGS7-Galphao interaction; P09471; Multiplexed bead flow cytometry, RGS7-Galphao binding; actives lie on both sides; binding response (% of control), % at 10 µM; 220,000 compounds, 0.35% hits; in the data active = binding response below about 49% or above about 150%; inconclusive = no clear call, values can overlap the other calls; inactive = in between;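 also: fluorescent Galphao held in activated GDP-AlF4 state binding bead-coupled RGS7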
GSH bead fluor: GSH bead compound fluorescence profile; GSH beads flow cytometry, compound fluorescence 488/530 nm; hits give high values; fluorescence (KMESF) at 10 µM; 190,000 compounds, 0.25% hits; AID 1776; in the data active = fluorescence above about 89;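 also: glutathione beads carrying GST-tagged Bcl family fusion proteins plus one bare bead set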
RGS-Gao: regulators of human RGS4-Galphao interaction. RGS4–Galpha-o binding response, % at 10 µM. 1,600 compounds, 99% hits. multiplexed bead flow cytometry, RGS–Galpha-o binding. AID 1504. shares compounds with RGS16-Gao HTS;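 also: fluorescently labeled Galpha-o bound to GDP with aluminium fluoride binding biotinylated RGS beads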
Biotin-avidin: biotin-avidin bead binding disruption counter-screen | streptavidin beads, fluorescein-biotin binding, flow cytometry | shares compounds with RGS16-Gao HTS | inhibition, % at 10 µM | 1,700 tested, under 10 active;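 active = inhibition above 50%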;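 also: median green fluorescence of gated singlet beads compared with DMSO control wells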
RGS8-Gao confirm: confirmation of regulators of human RGS8-Galphao interaction | shares compounds with RGS16-Gao HTS | bead-based flow cytometry RGS8-Galphao binding, fluorescence; actives lie on both sides | binding response (% of control), % at 10 µM | 1,700 compounds, 3% hits | AID 1836; in the data active = binding response below about 72% or above about 130%; inactive = in between;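 also: Galphao activated as GDP AlF4 complex before binding bead RGS8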
RGS7-Gao single: RGS7-Galphao interaction regulation, single point confirmation. bead-based flow cytometry RGS7-Galphao binding; actives lie on both sides. response (percent of control binding), % at 10 µM. 1,700 compounds, 7.8% hits. shares compounds with RGS16-Gao HTS; in the data active = response below about 75% or above about 130%; inactive = in between;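 also: fluorescent Galphao activated with GDP and aluminum fluoride binding bead-coupled RGS7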
RGS16-Gao conf: RGS16-Galphao interaction regulation, single point confirmation; shares compounds with RGS16-Gao HTS; bead-based flow cytometry, RGS16-Galphao binding; actives lie on both sides; response (% of control binding), % at 10 µM; 1,700 compounds, 4% hits; in the data active = response below about 74% or above about 130%; inactive = in between;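 also: Galphao activated as the GDP aluminium fluoride complex binding bead-coupled RGS16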
RGS4-Gao confirm: confirmation of regulators of human RGS4-Galphao interaction; shares compounds with RGS16-Gao HTS; RGS4-Galphao binding, multiplexed bead flow cytometry; actives lie on both sides; binding response (% of control), % at 10 µM; 1,700 compounds, 4% hits; AID 1840; in the data active = binding response below about 74% or above about 130%; inactive = in between
RGS19-Gao single: RGS19-Galphao interaction regulation, single point confirmation; shares compounds with RGS16-Gao HTS; bead-based flow cytometry RGS19-Galphao binding; actives lie on both sides; response (percent of control binding), % at 10 µM; 1,700 compounds, 5% hits; AID 1841; in the data active = response below about 50% or above about 160%; inactive = in between
A number is an active result; . = inactive; ? = inconclusive; / = not tested or not shown; [ ] = remark or other dose. Unless noted, no rule for the calls is given here.

SMILES | RGS8-Gao | RGS16-Gao HTS | Avidin fluor | RGS4-Gao reg | RGS7-Gao reg | GSH bead fluor | RGS-Gao | Biotin-avidin | RGS8-Gao confirm | RGS7-Gao single | RGS16-Gao conf | RGS4-Gao confirm | RGS19-Gao single
CN(C)C(=O)CSC1c2ccccc2C(=O)N1c1ccccc1 (stereo not given) | 9.1 | . | . | 23 | 15 | . | / | . | . | . | . | . | .
CCn1c(SCC(=O)Nc2nnc(C)s2)nnc1-c1ccncc1 | / | / | / | / | / | . | / | . | . | . | . | . | .
Cc1cccnc1NC(=O)C1CCCN(S(=O)(=O)c2ccc3c(c2)oc(=O)n3C)C1 (stereo not given) | 142.0[activator] | . | . | . | . | . | 115.8 | . | . | . | . | . | .
c1ccc(Nc2c3c(nc4ncnn24)CCC3)cc1 | / | / | / | / | / | . | / | . | . | 56 | . | 72 | .
CS(=O)(=O)Nc1ccc(C(=O)NCCC2=CCCCC2)cc1 | / | / | / | / | / | . | / | . | . | . | . | . | .
CC(C)CCNC1=NCCCCC1 | . | . | . | . | . | . | / | / | / | / | / | / | /
O=C(NC1CC(=O)c2sccc21)c1ccc(Cl)cc1Cl (stereo not given) | . | . | . | . | ? | . | / | / | / | / | / | / | /
COc1ccc(-c2cc(C(F)(F)F)nc(SCC(=O)NCc3cnn(C)c3C)n2)cc1OC | . | . | . | . | . | . | / | / | / | / | / | / | /
C=C1SC(=Nc2ccccc2Cl)N(C(=O)c2sc3ccccc3c2Cl)C1(C)C | 9.4 | -13 | . | -16 | ? | / | / | . | . | . | . | . | .
Cn1c(=O)cc(SCC(=O)N2CCCC2)c2ccccc21 | . | . | . | . | . | . | / | / | / | / | / | / | /
CC(C)C(NS(=O)(=O)c1cccc2nsnc12)C(=O)Nc1nc2ccc(Cl)cc2s1 (stereo not given) | . | . | . | . | . | . | / | / | / | / | / | / | /
CCOC(=O)c1c(C)n(CC)c2ccc(OC(=O)c3ccc([N+](=O)[O-])cc3)cc12 | . | . | . | . | / | . | / | . | . | . | . | . | .
CCNS(=O)(=O)c1ccc2nc(NC(=O)/C=C/c3cc(OC)c(OC)c(OC)c3)sc2c1 | . | . | . | . | . | . | / | / | / | / | / | / | /
Cc1sc(N)c(C(=O)c2ccccc2)c1C | . | . | 248 | . | 253[activator] | . | 126 | . | . | . | . | . | .
O=C(COc1ccc(S(=O)(=O)Nc2ccccc2)cc1)N1CCOCC1 | . | . | . | . | . | . | / | / | / | / | / | / | /
CSc1ccc(S(=O)(=O)N(CC(=O)NN=C2CCN(C)CC2)c2ccc(C)cc2)cc1 | . | . | 63 | . | 174.0[activator] | . | 111.8 | . | . | 125.2[activator] | . | . | 195.5[activator]
Cc1nn(-c2ccccc2)c(C)c1/C=N/NC(=O)c1ccccc1NS(=O)(=O)c1cccs1 | . | . | . | . | . | . | / | / | / | / | / | / | /
Oc1cc2c(cc1O)C1c3ccc(O)c(O)c3OCC1(O)C2 (stereo not given) | 19.5 | 3.4 | . | . | 32.0 | . | 67.2 | / | / | / | / | / | /
CCCCOc1ccc(C2=NNC(=O)CC2)cc1 | . | . | . | . | . | . | / | / | / | / | / | / | /
Cc1cc(Br)c(OCc2ccc(C(=O)N/N=C3\CC4CC=CC34)cc2)c(Br)c1 (stereo not given) | . | . | . | . | . | . | / | / | / | / | / | / | /
CC(C)NC(=O)c1ccc(C2SCC(=O)N2Cc2ccccc2)cc1 (stereo not given) | . | 346[activator] | 185 | 267[activator] | 254[activator] | . | / | . | . | 75 | . | . | .
Cc1cccc(OCC(=O)N2CCCc3ccccc32)c1 | . | . | . | . | . | . | / | / | / | / | / | / | /
O=C(NCC1CCS(=O)(=O)C1)Oc1ccccc1 (stereo not given) | . | 291.3[activator] | . | . | . | . | 108.5 | . | . | . | . | . | .
COc1ccccc1/C=C/C(=O)NCc1cccnc1 | . | . | . | . | . | . | / | / | / | / | / | / | /
CC1(C)CC(OC(=O)c2ccccc2)CC(C)(C)N1 | . | . | . | . | . | . | / | / | / | / | / | / | /
SMILES | RGS8-Gao | RGS16-Gao HTS | Avidin fluor | RGS4-Gao reg | RGS7-Gao reg | GSH bead fluor | RGS-Gao | Biotin-avidin | RGS8-Gao confirm | RGS7-Gao single | RGS16-Gao conf | RGS4-Gao confirm | RGS19-Gao single
CC1(C)CC(=O)C(Br)=C(O)C1 | . | . | . | . | ? | . | / | / | / | / | / | / | /
CCn1c(SCc2cccc(C(F)(F)F)c2)nnc1-c1ccco1 | 48 | . | . | 46 | 42 | . | / | . | . | . | . | . | .
CCC(C)(C)c1nnc(NC(=O)c2cccc([N+](=O)[O-])c2)s1 | . | 20 | . | . | . | . | 89 | . | . | . | . | . | .
Cc1cccc(-c2nc3cc(NC(=O)C4CCCO4)ccc3o2)c1 (stereo not given) | . | 179[activator] | . | . | . | . | 109 | . | . | . | . | . | .
FC(F)(F)c1nnc2ccc(N3CCCC3)nn12 | . | . | . | . | . | . | / | / | / | / | / | / | /
CCc1c(C(=O)Nc2ccccc2)c(C)[nH]c(=S)c1C#N | . | -59 | . | . | . | . | 99 | . | . | 130[activator] | . | . | .
CCN(CCCNC(=O)CN(C)S(=O)(=O)c1cccc2nsnc12)c1cccc(C)c1 | / | / | / | / | / | . | / | . | . | . | . | . | .
Cc1ccc(C)c(S(=O)(=O)Nc2ccccc2C(=O)Nc2cc(C)on2)c1 | . | . | . | . | . | . | / | / | / | / | / | / | /
CC(=O)Oc1ccccc1-n1c(C)nc(=O)c(-c2ccccc2)c1C | . | . | . | . | ? | / | / | / | / | / | / | / | /
O=C(CSCSCC(=O)NCC1CCCO1)NCC1CCCO1 (stereo not given) | . | . | . | . | . | . | / | / | / | / | / | / | /
O=C1/C(=C\c2ccc(-c3ccccc3[N+](=O)[O-])o2)C(c2ccccc2)=NN1c1ccccc1 | 14.3 | -1.8 | . | -5.8 | 7.8 | . | / | . | . | . | . | . | .
O=C(NCc1ccccn1)C(C(=O)c1ccc(F)cc1)n1ccccc1=O (stereo not given) | . | . | 56 | . | . | . | / | / | / | / | / | / | /
